# From PubChem BioAssay (NCATS)
# Unmarked numbers belong to inactive results. Inconclusive results are not listed. Active and inactive are the calls of the source. Unless noted, calls follow the shape of the dose curve; as a rule, active = well fitted curve in the direction sought with a large enough effect; inconclusive = small, poorly fitted or top-dose-only effect, or another doubt; inactive = no such curve, though single readings can be large; an effect the other way counts as inactive or inconclusive.
# How the values were obtained:
# [1] = Confirmatory qHTS for small molecule stabilizers of the endoplasmic reticulum resident proteome: Secreted ER Calcium Modulated Protein (SERCaMP) assay (AID 1508628);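 also: SH-SY5Y cells given compound 16 h then thapsigargin 100 nM for 4 h; % is scaled to controls: 0 for no effect and ±100 for the full control effect; nearly all actives have a fitted effect of over 40% in size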
# Procedure, shortened: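 GLuc-SERCaMP-expressing SH-SY5Y cells, pretreated 16 h with compound, are challenged with thapsigargin to empty ER calcium stores; after 4 h, coelenterazine is added directly to the medium and luminescence is imaged.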
# [2] = biological target: Glutathione peroxidase 1 (Homo sapiens) (UniProt P07203); test: Primary qHTS Assay for Inhibitors of Recombinant Selenoprotein Glutathione Peroxidase 1 (GPX1) (AID 1845191); also: % is scaled to controls: 0 for no effect and ±100 for the full control effect; nearly all actives have a fitted effect of over 65% in size
# Chain of Glutathione peroxidase 1 (Homo sapiens) (P07203 whole entry, looked up): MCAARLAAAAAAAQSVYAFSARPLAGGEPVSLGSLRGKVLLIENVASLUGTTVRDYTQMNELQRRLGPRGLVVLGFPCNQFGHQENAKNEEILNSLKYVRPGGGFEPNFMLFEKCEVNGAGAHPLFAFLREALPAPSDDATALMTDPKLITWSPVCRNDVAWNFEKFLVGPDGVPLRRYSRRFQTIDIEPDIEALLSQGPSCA
# Procedure, shortened: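 GR-coupled readout: NADPH consumption tracked by fluorescence, ex 340/em 450 nm, at t=0 and after 15 min at RT. Final mix 10 nM GPX1, 1 mM GSH, 0.5 mM CHP, 0.5 mM NADPH, 100 nM GR, 0.01% BSA, following 30 min enzyme–compound preincubation.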
# [3] = biological target: Phospholipid hydroperoxide glutathione peroxidase GPX4 (Homo sapiens) (UniProt P36969); test: Primary qHTS Assay for Inhibitors of Recombinant Selenoprotein Glutathione Peroxidase 4 (GPX4) (AID 1845192); settings: outcome: dose series up to 50 µM unless noted; also: % is scaled to controls: 0 for no effect and ±100 for the full control effect; nearly all actives have a fitted effect of over 65% in size
# Chain of Phospholipid hydroperoxide glutathione peroxidase GPX4 (Homo sapiens) (P36969 whole entry, looked up): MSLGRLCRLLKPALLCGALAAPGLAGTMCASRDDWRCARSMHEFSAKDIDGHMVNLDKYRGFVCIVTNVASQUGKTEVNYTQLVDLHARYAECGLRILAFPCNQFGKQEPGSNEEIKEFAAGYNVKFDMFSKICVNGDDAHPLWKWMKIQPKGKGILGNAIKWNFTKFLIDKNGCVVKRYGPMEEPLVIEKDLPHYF
# Procedure, shortened: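 Steps: GPX4 plus compound, 30 min RT; add GR/GSH/NADPH master mix; start with cumene hydroperoxide; read 340/450 nm fluorescence at 0 and 15 min. Finals were 200 nM GPX4, 1 mM GSH, 0.5 mM CHP, 0.5 mM NADPH, 100 nM GR.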
# [4] = biological target: Cytochrome P450 3A4 (Homo sapiens) (UniProt P08684); test: qHTS Assay for Inhibitors and Substrates of Cytochrome P450 3A4 (AID 884); also: nearly all actives have a fitted effect of over 50% in size; also: potency is read from the fitted curve at half-maximal effect; as to activity change, negative = inhibition: % is scaled to controls: 0 for no effect and ±100 for the full control effect
# Chain of Cytochrome P450 3A4 (Homo sapiens) (P08684 whole entry, looked up): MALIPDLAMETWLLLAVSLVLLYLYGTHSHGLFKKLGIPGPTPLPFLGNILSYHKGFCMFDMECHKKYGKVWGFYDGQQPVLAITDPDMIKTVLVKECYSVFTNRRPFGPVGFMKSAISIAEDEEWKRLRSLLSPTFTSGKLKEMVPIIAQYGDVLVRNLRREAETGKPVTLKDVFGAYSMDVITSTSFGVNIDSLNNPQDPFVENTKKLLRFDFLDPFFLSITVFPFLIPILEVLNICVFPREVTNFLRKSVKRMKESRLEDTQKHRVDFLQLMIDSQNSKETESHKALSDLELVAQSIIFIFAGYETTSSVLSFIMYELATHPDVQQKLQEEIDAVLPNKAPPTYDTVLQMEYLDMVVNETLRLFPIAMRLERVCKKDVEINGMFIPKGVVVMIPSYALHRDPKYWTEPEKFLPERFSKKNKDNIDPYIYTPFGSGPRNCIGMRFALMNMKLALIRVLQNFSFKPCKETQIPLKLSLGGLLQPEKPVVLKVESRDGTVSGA
# Procedure, shortened: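 Luminescent readout of luciferin produced by CYP3A4 (20 nM) dealkylation of Luciferin-PPXE, 25 uM (its KM). NADPH-driven reaction ran 60 min at RT after 10 min compound preincubation; data scaled to 57 uM ketoconazole as 100% inhibition.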
# [5] = qHTS Assay for Identification of Small Molecule Agonists for Hypoxia Response Element Signaling Pathway (AID 914; active = well fitted activation curve with a large enough effect in the signal ratio, with a control signal flat, not every such curve was filed as active; the % refers to the signal ratio; also: % of control where 0% means no effect); settings: ME-180 (cervical carcinoma) HRE-bla reporter, beta-lactamase ratio, CoCl2, 17 h; activation: stronger effect = higher value
# Procedure, shortened: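 Compounds in a titration series were added to ME-180 reporter cells alongside an EC50 level of CoCl2. After 17 hours, beta-lactamase activity was read as the 460nm/530nm emission ratio of CCF4, giving AC50 values.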
# [6] = biological target: Cytochrome P450 2C19 (Homo sapiens) (UniProt P33261); test: qHTS Assay for Inhibitors and Substrates of Cytochrome P450 2C19 (AID 899); also: nearly all actives have a fitted effect of over 60% in size; also: potency is read from the fitted curve at half-maximal effect; as to activity, negative = inhibition: % is scaled to controls: 0 for no effect and ±100 for the full control effect
# Chain of Cytochrome P450 2C19 (Homo sapiens) (P33261 whole entry, looked up): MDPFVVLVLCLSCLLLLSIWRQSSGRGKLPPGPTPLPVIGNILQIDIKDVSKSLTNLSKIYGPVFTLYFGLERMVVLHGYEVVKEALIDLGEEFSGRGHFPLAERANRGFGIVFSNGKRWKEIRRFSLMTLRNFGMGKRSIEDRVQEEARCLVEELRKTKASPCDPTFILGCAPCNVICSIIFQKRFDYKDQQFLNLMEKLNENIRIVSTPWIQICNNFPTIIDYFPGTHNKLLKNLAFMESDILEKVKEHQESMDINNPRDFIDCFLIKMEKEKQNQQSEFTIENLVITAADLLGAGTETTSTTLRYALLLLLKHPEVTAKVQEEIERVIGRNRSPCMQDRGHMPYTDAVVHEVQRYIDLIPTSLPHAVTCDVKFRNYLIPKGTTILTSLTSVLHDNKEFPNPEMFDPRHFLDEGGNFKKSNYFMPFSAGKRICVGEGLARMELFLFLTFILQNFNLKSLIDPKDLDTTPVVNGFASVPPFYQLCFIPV
# Procedure, shortened: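 5 nM human CYP2C19 with 10uM Luciferin-H EGE (at KM) in 50mM KPO4, compound preincubated 10 min at 37C, then NADPH regeneration for 60 min at 37C. Luciferin read by luminescence after detection reagent; normalized to 57uM ketoconazole as full inhibition.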
# [7] = Confirmation and Secondary Assay for Modulators of Hemoglobin Beta Chain Splicing at IVS2 654 locus (AID 910);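 also: HeLa cells stably carrying EGFP split by mutant beta-globin IVS2-654 intron; % of control where 0% means no effect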
# Procedure, shortened: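 HeLa cells stably expressing EGFP interrupted by β-globin IVS2-654 intron, seeded overnight in Opti-MEM/2% FCS, then treated 2 days at 37 °C. Restored splicing read as total peak GFP intensity per well by laser scanning cytometry (488 nm excitation, 500–520 nm emission); 500 nM antisense PNA as control.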
# [8] = Confirmation and Secondary Assay for Modulators of Hemoglobin Beta Chain Splicing at IVS2 705 locus (AID 930);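 also: HeLa cells stably expressing the EGFP-705 splicing reporter; GFP fluorescence per well restored by corrected splicing of the IVS2-705 intron in EGFP; % of control where 0% means no effect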
# Procedure, shortened: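 Assay measures total GFP intensity per well in HeLa EGFP-705 cells after 2 days with compound; mis-splicing normally truncates EGFP, so fluorescence indicates corrected splicing.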
# [9] = NCATS anti-infectives library activity on HEK293 viability as a counter-qHTS vs the C. elegans viability qHTS (AID 1745854);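 also: HEK293 cells exposed to compounds for 24 hr before the viability read; % is scaled to controls: 0 for no effect and ±100 for the full control effect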
# Procedure, shortened: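 Compound titrations (final up to 41.7 uM) were incubated with HEK293 cells for 24 hr at 37C under 5% CO2. Viable cells were quantified with CellTiter-Glo after 10 min at ambient temperature.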
# [10] = biological target: ATP-dependent 6-phosphofructokinase (Trypanosoma brucei brucei) (UniProt O15648); test: qHTS Assay to Find Inhibitors of T. brucei phosphofructokinase: hit validation (AID 492961);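 also: luminescence reports ADP formed as PFK phosphorylates fructose-6-phosphate with ATP; % is scaled to controls: 0 for no effect and ±100 for the full control effect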
# Chain of ATP-dependent 6-phosphofructokinase (Trypanosoma brucei brucei) (O15648 whole entry, looked up): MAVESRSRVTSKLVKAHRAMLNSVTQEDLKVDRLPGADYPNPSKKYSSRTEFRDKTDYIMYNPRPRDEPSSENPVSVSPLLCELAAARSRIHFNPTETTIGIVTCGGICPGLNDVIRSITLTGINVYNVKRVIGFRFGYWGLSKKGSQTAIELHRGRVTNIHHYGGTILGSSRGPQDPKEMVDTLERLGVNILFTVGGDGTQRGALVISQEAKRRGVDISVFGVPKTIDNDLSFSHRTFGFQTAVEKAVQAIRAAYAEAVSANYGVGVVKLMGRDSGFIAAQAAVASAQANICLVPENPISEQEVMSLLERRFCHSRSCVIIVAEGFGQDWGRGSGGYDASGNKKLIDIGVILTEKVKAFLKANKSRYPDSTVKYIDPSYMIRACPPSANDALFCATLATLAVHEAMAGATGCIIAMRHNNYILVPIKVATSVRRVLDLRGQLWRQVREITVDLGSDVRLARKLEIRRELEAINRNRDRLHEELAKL
# Procedure, shortened: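 Compounds titrated; %activity normalized to 0x and 1x enzyme controls, curve-fitted. Readout: ADP-Glo luminescence after 45 min room-temperature reaction of 1.25 nM PFK, 0.1 mM ATP, 0.5 mM F6P, pH 8.0.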
# [11] = qHTS profiling for inhibitors of Plasmodium falciparum proliferation (AID 504749);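 also: 0% = DMSO vehicle and full inhibition = artemisinin control; nearly all actives have a fitted effect of over 60% in size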; settings: P. falciparum in erythrocytes, SYBR Green DNA, 72 h, at 12.8 µM (top of the series)
# Procedure, shortened: (§1)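 SYBR Green fluorescence (ex 485 nm, em 535 nm) reports parasite DNA after 72 h compound exposure of infected red cells at 0.3% parasitemia, 2.5% hematocrit; signal normalized to 0.29 uM artemisinin and vehicle wells.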
# AS120 = test: as above; settings: P. falciparum in erythrocytes, SYBR Green DNA, 72 h; series mostly up to 28.7 µM
# Procedure, shortened: as §1
# ATS189 = test: as above; settings: P. falciparum in erythrocytes, SYBR Green DNA, 72 h; series mostly up to 28.7 µM
# Procedure, shortened: as §1
# CP191 = test: as above; settings: P. falciparum in erythrocytes, SYBR Green DNA, 72 h; series mostly up to 28.7 µM
# Procedure, shortened: as §1
# CP203 = test: as above; settings: P. falciparum in erythrocytes, SYBR Green DNA, 72 h; series mostly up to 28.7 µM
# Procedure, shortened: as §1
# CP291 = test: as above; settings: P. falciparum in erythrocytes, SYBR Green DNA, 72 h; series mostly up to 28.7 µM
# Procedure, shortened: as §1
# TAB113 = test: as above; settings: P. falciparum in erythrocytes, SYBR Green DNA, 72 h; series mostly up to 28.7 µM
# Procedure, shortened: as §1
# W2 = test: as above; settings: P. falciparum in erythrocytes, SYBR Green DNA, 72 h; series mostly up to 28.7 µM
# Procedure, shortened: as §1
# [12] = biological target: Cytochrome P450 2D6 (Homo sapiens) (UniProt P10635); test: qHTS Assay for Inhibitors and Substrates of Cytochrome P450 2D6 (AID 891); also: potency is read from the fitted curve at half-maximal effect; nearly all actives have a fitted effect of over 60% in size
# Chain of Cytochrome P450 2D6 (Homo sapiens) (P10635 whole entry, looked up): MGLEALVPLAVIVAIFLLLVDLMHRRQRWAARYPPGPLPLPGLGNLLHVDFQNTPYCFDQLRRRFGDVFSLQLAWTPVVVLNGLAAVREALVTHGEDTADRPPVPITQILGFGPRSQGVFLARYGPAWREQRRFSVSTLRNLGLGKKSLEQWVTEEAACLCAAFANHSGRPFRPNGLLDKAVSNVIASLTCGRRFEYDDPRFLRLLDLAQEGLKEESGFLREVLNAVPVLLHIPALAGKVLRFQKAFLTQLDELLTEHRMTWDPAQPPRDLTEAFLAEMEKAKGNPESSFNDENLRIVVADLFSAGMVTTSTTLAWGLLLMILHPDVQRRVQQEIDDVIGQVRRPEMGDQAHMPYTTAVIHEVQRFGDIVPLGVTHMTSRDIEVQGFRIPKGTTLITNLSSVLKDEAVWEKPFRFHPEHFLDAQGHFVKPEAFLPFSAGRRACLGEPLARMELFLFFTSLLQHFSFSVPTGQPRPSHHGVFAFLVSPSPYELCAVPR
# Procedure, shortened: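 Luminescent read-out of luciferin formed by 5 nM human CYP2D6 demethylating 30 uM Luciferin-ME EGE (Km level) over 60 min at room temperature after NADPH regeneration addition. Data normalized to full inhibition by 1.43 uM quinidine.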
# [13] = biological target: Cytochrome P450 2C9 (Homo sapiens) (UniProt P11712); test: qHTS Assay for Inhibitors and Substrates of Cytochrome P450 2C9 (AID 883); also: nearly all actives have a fitted effect of over 60% in size; also: potency is read from the fitted curve at half-maximal effect
# Chain of Cytochrome P450 2C9 (Homo sapiens) (P11712 whole entry, looked up): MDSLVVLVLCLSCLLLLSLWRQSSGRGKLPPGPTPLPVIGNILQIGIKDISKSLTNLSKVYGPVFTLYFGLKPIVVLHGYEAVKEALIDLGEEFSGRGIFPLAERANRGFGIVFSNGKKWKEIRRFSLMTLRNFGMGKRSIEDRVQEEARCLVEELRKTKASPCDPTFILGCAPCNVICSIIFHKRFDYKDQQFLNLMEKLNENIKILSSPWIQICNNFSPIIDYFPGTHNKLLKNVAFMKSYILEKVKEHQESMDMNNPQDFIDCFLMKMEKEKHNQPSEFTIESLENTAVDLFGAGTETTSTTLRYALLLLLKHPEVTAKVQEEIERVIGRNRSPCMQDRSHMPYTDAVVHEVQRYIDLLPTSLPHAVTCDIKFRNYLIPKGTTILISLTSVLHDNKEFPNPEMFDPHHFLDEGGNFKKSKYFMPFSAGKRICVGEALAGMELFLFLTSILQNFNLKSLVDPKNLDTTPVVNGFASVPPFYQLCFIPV
# Procedure, shortened: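 Human CYP2C9 (10nM) with Luciferin-H at 100uM (its KM) in 25mM KPO4; compound preincubated 10 min at 37C, then NADPH regeneration for 60 min at 37C. Luciferin read by luminescence after detection reagent; normalized to 57uM sulphaphenazole as full inhibition.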
compound,measurement,setting,value
OC[C@H]1NC[C@@H](O)[C@@H](O)[C@@H]1O,Potency,[1],inactive
same,Potency,[2],inactive
same,Potency,[3],inactive
O=C(c1cccc(F)c1)N1CCC2(CC1)CN(c1cccc(-c3ccccc3)c1)C2,Potency,[4],inactive
CN(C)c1ncc2nc(-c3cccs3)c(=O)n(C[C@H]3CCCO3)c2n1,activation,[5],-3.72%
COc1ccccc1-c1cc(NCc2cccc(C)c2)ncn1,Potency,[4],6.31 µM (active)
same,Potency,[6],3.98 µM (active)
CC(C)=CCC1=C(O)c2ccccc2C(=O)C1=O,outcome,[7],inactive
same,outcome,[8],inactive
same,Potency,[9],inactive
COc1cc(O)c2c(=O)cc(C)oc2c1CC=C(C)C,outcome,[7],inactive
same,outcome,[8],inactive
Oc1ccc(/C=C\c2cc(O)cc(O)c2)cc1,outcome,[7],inactive
same,outcome,[8],inactive
same,outcome,[10],inactive
same,"activity, negative = inhibition",[11]; parasite line A,3.83%
same,"activity, negative = inhibition",[11]; parasite line B,-0.952%
same,Potency,AS120,inactive
same,Potency,ATS189,inactive
same,Potency,CP191,inactive
same,Potency,CP203,inactive
same,Potency,CP291,inactive
same,Potency,TAB113,inactive
same,Potency,W2,inactive
COc1ccccc1CNc1ccnc(-c2ccc3c(c2)OCO3)n1,Potency,[4],1.58 µM (active)
same,Potency,[12],0.794 µM (active)
same,Potency,[6],3.16 µM (active)
same,outcome,[7],inactive
same,outcome,[8],inactive
O=C(c1cc(C(F)(F)F)cc(C(F)(F)F)c1)N1CCC2(CCCN(Cc3nccs3)C2)CC1,Potency,[6],inactive
O=C(c1cccc(F)c1)N1CCC2(CCN(Cc3cc(C(F)(F)F)cc(C(F)(F)F)c3)CC2)CC1,Potency,[4],inactive
COCCn1c(=O)c(-c2cccs2)nc2cnc(N(C)C)nc21,Potency,[4],7.94 µM (active)
Cc1cccc(CNc2nc(-c3ccc4c(c3)OCO4)nc3ccccc23)c1,Potency,[4],0.398 µM (active)
same,Potency,[6],3.16 µM (active)
same,activation,[5],6.93%
O=c1c(-c2cc(F)cc(F)c2)nc2cnc(N3CCNCC3)nc2n1Cc1cccs1,Potency,[13],3.98 µM (active)
O=c1cnc2cnc(Oc3cccc(Cl)c3)nc2n1Cc1ccc(F)cc1,Potency,[13],7.94 µM (active)
FC(F)(F)c1ccccc1-c1nc(N2CCOCC2)c2ccccc2n1,activation,[5],9.18%
O=c1c(-c2cccs2)nc2cncnc2n1Cc1ccccc1,Potency,[13],1.26 µM (active)
same,Potency,[4],6.31 µM (active)
CC(=O)NCCNc1ncncc1-c1ccccc1C,"activity change, negative = inhibition",[13],19.5% [at 2.29 µM]
same,Potency,[4],2.51 µM (active)
COc1ccc(-c2nc3cnc(N4CCOCC4)nc3n(C[C@H]3CCCO3)c2=O)cc1,Potency,[13],inactive
Cc1nc2cnc(N(C)C)nc2n(C2CC2)c1=O,activation,[5],9.86%
COCCn1c(=O)cnc2cnc(Oc3ccccc3)nc21,activation,[5],10.1%
COc1cccc(-c2cncnc2NC2CCNCC2)c1,Potency,[6],inactive
COc1ccc(Oc2ncc3nc(C)c(=O)n(-c4ccccc4)c3n2)cc1,Potency,[4],5.01 µM (active)
N#Cc1cccc(-c2nc3cnc(Oc4cccc(Cl)c4)nc3n(C3CC3)c2=O)c1,Potency,[13],3.16 µM (active)
Cn1c(=O)c(-c2cc(F)cc(F)c2)nc2cnc(N3CCOCC3)nc21,activation,[5],-3.42%
CCNc1ncc2ncc(=O)n(C3CC3)c2n1,Potency,[13],inactive
CNc1cc(-c2ccccc2CN(C)C)ncn1,Potency,[12],0.631 µM (active)
CNc1ccnc(-c2ccccc2OC)n1,Potency,[12],5.01 µM (active)
same,activation,[5],7.18%
Cc1noc(C)c1-c1cncnc1NCc1ccccc1,activation,[5],4.46%
Cc1noc(C)c1-c1cncnc1N(C)Cc1ccco1,Potency,[4],3.16 µM (active)
same,Potency,[6],2.51 µM (active)
CN1CCN(c2ncc3nc(-c4cc(F)cc(F)c4)c(=O)n(C)c3n2)CC1,Potency,[13],inactive
CN(C)c1ncc2nc(-c3cc(F)cc(F)c3)c(=O)n(CCC#N)c2n1,Potency,[13],inactive
CNc1cc(-c2ccccc2C(F)(F)F)ncn1,Potency,[4],inactive
same,activation,[5],17.1%
COc1ccc(Oc2ncc3nc(C)c(=O)n(C[C@H]4CCCO4)c3n2)cc1,Potency,[4],3.98 µM (active)
same,activation,[5],-5.29%
CN1CCN(c2ncnc3ccc(-c4ccc5c(c4)OCO5)cc23)CC1,Potency,[4],7.94 µM (active)
Cn1cc(-c2nc3cnc(N4CCOCC4)nc3n(C3CC3)c2=O)c2ccccc21,Potency,[6],inactive
FC(F)(F)c1ccccc1-c1nc(NCCN2CCOCC2)c2ccccc2n1,Potency,[4],7.94 µM (active)
COCCn1c(=O)c(-c2cccc(C#N)c2)nc2cnc(Oc3ccccc3)nc21,Potency,[13],7.94 µM (active)
Cn1cc(-c2nc3cnc(N4CCNCC4)nc3n(C)c2=O)c2ccccc21,Potency,[13],7.94 µM (active)
